Experimental data as given in the supplement of paper PMC6555819.

How the values were obtained:
Assay in all cases: PBM binding z-score (relative to random genomic background probes); higher = stronger binding; sequences stand for … in GC…GCGATTGACAGCGTAGAATGAAGG
[1] = tested on: PPARg:RXRa IVT, anti-PPARg (NR concentration 270 nM, RXRa partner concentration 90 nM)
Method in brief: (§1)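 Custom Agilent 4×180K protein-binding microarrays carried double-stranded probes. Their 34-nt variable regions held direct-repeat seeds, single-nucleotide variants, half-site ablations and random human genomic background sequences. Arrays were incubated 1 h with ligand-free nuclear receptor dimers in PBS pH 7.4, 2% milk, 0.02% Triton X-100, 1 mM DTT, 0.2 mg/mL BSA and 0.4 mg/ml salmon testes DNA. Antibodies against each partner (one per run) detected binding, and scanned fluorescence was regression-normalized. Binding z-scores use random background probes as reference.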

[2] = tested on: PPARg DBDmut:RXRa IVT, anti-PPARg (DBD mutation: PPARg1 K132A/R137A, NR concentration 270 nM, RXRa partner concentration 90 nM)
Method in brief: as §1

[3] = tested on: PPARg DBDmut IVT, anti-PPARg (DBD mutation: PPARg1 K132A/R137A, NR concentration 270 nM)
Method in brief: as §1

[4] = tested on: PPARg homodimer (NR concentration 180 nM)
Method in brief: as §1

[5] = tested on: PXR:RXRa (NR concentration 270 nM, RXRa partner concentration 90 nM)
Method in brief: as §1

[6] = tested on: PXR homodimer (NR concentration 270 nM)
Method in brief: as §1

[7] = tested on: RARa:RXR (NR concentration 270 nM, RXRa partner concentration 90 nM)
Method in brief: as §1

[8] = tested on: RARa homodimer (NR concentration 270 nM)
Method in brief: as §1

[9] = tested on: RARb:RXRa (NR concentration 270 nM, RXRa partner concentration 90 nM)
Method in brief: as §1

[10] = tested on: RARb homodimer (NR concentration 270 nM)
Method in brief: as §1

Sequence | PBM binding z-score [1] | PBM binding z-score [2] | PBM binding z-score [3] | PBM binding z-score [4] | PBM binding z-score [5] | PBM binding z-score [6] | PBM binding z-score [7] | PBM binding z-score [8] | PBM binding z-score [9] | PBM binding z-score [10]
CGTCAAACTTCAACTAAGGTAACGTAAAGCACGC | 0.514 | 0.469 | 0.79 | 0.684 | 0.396 | 0.0401 | 0.922 | 1.05 | 0.391 | 0.665
CAAACTAGGTCACTAAAGGTCAAAGTCGAATGAC | 8.98 | 4.79 | 2.9 | 5.36 | 6.84 | 2.87 | 7.45 | 3.41 | 5.53 | 5.66
CGAACTAGGTCAAGGACAGTAAATCTCCGCACGC | 7.98 | 5.28 | 4.25 | 3.13 | 1.1 | 0.317 | 2.19 | 0.685 | 3.67 | 2.91
ACTTACGGCTCAACGAGGTTATAGCACGCGTATA | 0.0544 | 0.327 | 0.825 | 0.463 | 0.645 | 0.358 | 0.812 | -0.139 | 0.165 | 0.526
AGAATGAGATTACCAAAGATCAGGGAAACGCTTG | -0.595 | 0.561 | 0.0997 | -0.0322 | -0.245 | -0.0511 | -0.182 | -0.0131 | -0.301 | -0.938
CGAACAAGGTCATCCAGGACAGTGAATACATTGA | 5.07 | 3.54 | 2.64 | 3.58 | 5.44 | 7.22 | 5.39 | 2.04 | 5.19 | 4
CGTCCAAGGTCGAAGGTCAGTGAAGAGATGACGG | 2.36 | -0.273 | -0.43 | 1.19 | 3.61 | 0.105 | 5.45 | 0.117 | 3.98 | 3.62
CCGACTGGGGCAAGGTCACCATAACGCACAGCCA | 4.62 | 0.00337 | -0.825 | 2.64 | 3.25 | 0.544 | 3.76 | 0.752 | 4.25 | 4.23
TCTGCTAGGTCATCGATGGTCAGCTAATCTGCTA | 4.24 | 0.105 | -0.541 | 0.22 | 1.81 | -0.703 | 2.07 | -1.04 | 4.02 | 3.19
TCTAGTTGGTCACGGAGGTCACAAACGACGGGTA | 3.96 | 0.857 | 0.878 | 2.5 | 4.3 | 1.25 | 4.32 | 1.68 | 3.66 | 4.21
TCTAGTTGGTCACGGAGGTCCCACACGACGGGTA | 2.31 | 0.993 | 1.03 | 0.373 | 0.138 | -0.319 | 0.243 | 0.299 | 1.57 | 1.32
CGAACGAGGTCATGAGTTGATAGCAAATGCCGAT | 6.46 | 1.73 | 1.44 | 2.84 | 5.17 | 0.602 | 5.48 | 0.273 | 5.23 | 3.94
TAGCCTAGGTCATTCAGGGGCCACTATAGAAAGC | 3.19 | 0.203 | -0.136 | 2.11 | 3.08 | -0.109 | 4.13 | 0.262 | 4.11 | 3.28
CCTTACGGGTCACTGACAGGTTATAGCGTTTGGA | 3.67 | -0.0392 | -0.319 | 2.56 | 3.48 | 0.179 | 3.97 | 0.964 | 3.88 | 3.34
CGTCCGAGGTCAAGGTCAGTGAAAGAGACTCGAA | 5.07 | 0.688 | -0.148 | 4.23 | 5.51 | 1.87 | 6.15 | 1.57 | 5.71 | 5.16
TTGCCTAGGTCATTGGGCCAGTATAGTACGCATC | 3.83 | 0.969 | -0.224 | 0.621 | 1.67 | -0.193 | 2.13 | -0.65 | 3.79 | 2.92
GCTTACGGGTCCAAGGTTATAGCATGAATAGAAT | 0.338 | 0.865 | -0.558 | 0.0227 | 0.869 | 0.331 | 1.06 | 0.0844 | 0.932 | 0.871
TACCCTAGGTCATTGGGCCAGTATAGTACGCATC | 4.36 | 0.464 | 0.484 | 1.89 | 1.94 | 0.578 | 2.56 | 0.228 | 3.87 | 3.25
GATACAGGGTCAAGGTCAGAGTACGCGTATTGAT | 5.18 | 1.47 | 0.678 | 2.96 | 5.08 | 1.84 | 5.53 | 2.12 | 5.11 | 5.14
CGAACTAGGTCATTGACAGGACAGTGGATAGTAA | 7.98 | 2.72 | 1.77 | 1.39 | 1.52 | 0.501 | 2.02 | -0.303 | 3.53 | 2.83
CGTCCGAGGTCATAGGAGGTCAGTGAAGACAGAT | 4.71 | 1.87 | 0.417 | 5.49 | 7.21 | 6.7 | 6.7 | 2.36 | 5.36 | 5.04
TAGCCTAGGTCATTCAGGGGCAAGTATAGAAAGC | 3.07 | 0.118 | 0.778 | 1.7 | 5.54 | 0.783 | 3.46 | 0.682 | 3.81 | 3.46
CGAACGAGGTCATTGACAGGACAGTGAATAGTAA | 5.72 | 2.22 | 0.785 | 3.3 | 5.28 | 3.11 | 5.46 | 0.884 | 4.82 | 3.73
CGAACTAGGTCGAGGACAGTGAATCTCCGCACGC | 5 | 0.082 | -0.0951 | -0.11 | -0.012 | -0.207 | 0.419 | -0.18 | 1.64 | 1.18
